From PubChem BioAssay
Hits are enriched below; roughly 1.7% of the tested compounds scored in any of these assays.
HEK293 tox = qHTS of GLP-1 Receptor Inverse Agonists: Cytotox Screen; HEK293 cAMP-luciferase reporter cells, luminescence, 24 h; Potency, µM (titrated, usually from 38.3 µM), usual class: inhibitors; 0.13% of 410,000 active; AID 624418, 2012;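 further: loss of luciferase light is scored as toxicity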
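A 23 nL compound transfer followed 12 hours of cell culture at 37 deg C; exposure then lasted 24 hr. Luciferase assay detection reagent was dispensed and plates read for luminescence after a 12 min room-temperature wait.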
PTHR1 ag = qHTS for PTHR1 Agonists: Primary Screen; Parathyroid hormone/parathyroid hormone-related peptide receptor (Homo sapiens), Q03431; HEK293 GP2 PTHR1 cells, GloSensor cAMP luminescence, 1 h; Potency, µM (top dose mostly 115 µM), hits mostly activators; 0.075% of 410,000 active; AID 743266, 2014; further: nearly all actives have a fitted effect of over 55% in size
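HEK-293-derived GP2 cells expressing PTHR1 and a GloSensor cAMP reporter, 3,000/well, plated overnight, given luciferin plus IBMX (each 0.5 mM as added) for 1 h at 37 °C, then compound for 1 h at 37 °C. Luminescence was read after 15 min at room temperature.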
RGS4 inhibitor = Inhibitors of Regulator of G Protein Signaling (RGS) 4: qHTS; Transcreener GDP fluorescence polarization, RGS4-accelerated GTP hydrolysis; Potency, µM (doses to about 114 µM), usual class: inhibitors; 0.039% of 390,000 active; further: nearly all actives have a fitted effect of over 75% in size
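MLSMR compounds (23 nl, pin-transferred) preincubated 10 min at room temperature with a 500nM (2x) first reagent, then RGS4 at 900nM (2x) plus Transcreener GDP mix added; fluorescence polarization (620/688 nm) read before and after 90 min at 30 °C.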
GLP-1R agonist = qHTS of GLP-1 Receptor Agonists; HEK293 GLP-1R CRE-luciferase, luminescence, 4-6 h; cells express a hypersensitive GLP-1R form; Potency, µM (doses to about 45.6 µM), actives largely listed as activators; 0.007% of 380,000 active; AID 624172, 2012
Target sequence (P43220 whole entry, looked up): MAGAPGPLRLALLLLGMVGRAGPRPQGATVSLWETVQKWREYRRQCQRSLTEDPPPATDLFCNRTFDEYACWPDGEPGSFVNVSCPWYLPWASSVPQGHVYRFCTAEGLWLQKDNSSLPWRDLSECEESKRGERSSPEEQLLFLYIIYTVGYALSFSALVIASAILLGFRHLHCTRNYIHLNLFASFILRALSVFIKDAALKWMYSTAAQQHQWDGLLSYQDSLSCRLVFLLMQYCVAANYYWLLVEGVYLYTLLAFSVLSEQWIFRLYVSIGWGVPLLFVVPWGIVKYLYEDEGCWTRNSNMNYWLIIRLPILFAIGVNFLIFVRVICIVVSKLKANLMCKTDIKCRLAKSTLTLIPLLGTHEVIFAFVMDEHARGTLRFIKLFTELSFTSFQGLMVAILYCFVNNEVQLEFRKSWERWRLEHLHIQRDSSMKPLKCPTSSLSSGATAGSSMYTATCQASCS
GLP-1R inv ag = qHTS of GLP-1 Receptor Inverse Agonists (Inhibition Mode) | Glucagon-like peptide 1 receptor (Homo sapiens), P43220 | HEK293 GLP-1R CRE-luciferase, luminescence, 24 h; GLP-1R form is constitutively active | Potency, µM (titrated, usually from 38.3 µM), most hits filed as inhibitors | 1.6% of 410,000 active | AID 624417, 2012; further: nearly all actives have a fitted effect of over 55% in size
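GLP-1R inverse agonism mode: basal reporter luminescence in engineered HEK293 cells measured after one day of compound exposure at 37 deg C, with a 12 min room-temperature detection step.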
Hits are given with their value; . = inactive; ? = inconclusive; / = not tested or not shown; ! = not active in a repeat; [ ] = remark or other dose. The call rests on the fitted dose curve; in most records, active means well fitted curve in the direction sought with a large enough effect; inconclusive means small, poorly fitted or top-dose-only effect, or another doubt; inactive means no such curve, though single readings can be large; an effect the other way counts as inactive or inconclusive.

SMILES	HEK293 tox	PTHR1 ag	RGS4 inhibitor	GLP-1R agonist	GLP-1R inv ag
COc1ccc(S[C@@H](CCN2CC[C@H](NC(=O)OCc3ccccc3)CCC2=O)c2ccccc2)cc1	.	.	.	.	3.2µM
COc1ccc(CC(=O)NC(c2ccccc2)c2ccc(C)cc2)c(OC)c1 (stereo not given)	.	.	.	.	8.91µM
COc1ccc(Nc2nnc(SCC(=O)/C=C3/N(C)c4ccccc4C3(C)C)s2)cc1	.	.	.	.	11.2µM
Cc1ccc(CNC(=O)CCCn2c(=O)c3ccccc3n(CC(=O)C(C)(C)C)c2=O)cc1	.	.	.	.	?
COc1ccc(/C=C2\SC(=S)N(CCCC(=O)N3CCN(C)CC3)C2=O)cc1	?	.	.	.	?
CCN(CC)C(=S)SCC(=O)c1ccccc1	.	.	.	.	.
COCCn1nnnc1C(c1cc2cc(C)ccc2[nH]c1=O)N1CCN(C2CCCCC2)CC1 (stereo not given)	11µM	.	.	.	.
O=C(Nc1ccc2c(c1)CCC2)c1cnn2c1NC(=C1CC1)C=C2C(F)F	/	/	.	/	/
CC1CCN(CC(=O)Nc2ccccc2Sc2ccccc2)CC1	.	.	.	.	4.47µM
S=C(NNc1ccc2ccccc2c1)NC1CCCCC1	?	.	.	.	10µM
Cc1ccc(NS(=O)(=O)c2ccc3nc(-c4ccccc4)[nH]c3c2)cc1Cl	.	.	.	.	10µM
CN1/C(=C\C(=O)Nc2ccc(Cl)cc2)C(C)(C)c2ccccc21	.	.	.	.	10µM
Cc1ccc(S(=O)(=O)N(C)c2ccc(OCc3cccc(C)c3)cc2)cc1	.	.	.	.	2.8µM
CCc1ccc(CNC(=O)C(C)n2ccc3cc(S(=O)(=O)N4CCCCCC4)ccc32)cc1 (stereo not given)	.	.	.	/	10µM
CC(C)(C)c1cc(C(=O)NNC(=O)Nc2cccc(Cl)c2)n(Cc2ccccc2)n1	.	.	.	.	5µM
CN(C)CCN1C(=O)c2cccc3cc([N+](=O)[O-])cc(c23)C1=O	?	.	.	.	1.78µM
CS(=O)(=O)Nc1ccc([N+](=O)[O-])cc1OC1CCCCC1	/	/	8.4µM!	/	/
CC(C)(C)c1ccc(C(=O)NC(=S)Nc2nc3c(s2)CCCC3)cc1	.	.	.	.	?
CCOc1cc(S(=O)(=O)NC2CC(C)(C)NC(C)(C)C2)ccc1Cl	.	.	.	.	11µM
Cc1cc(NCCCN2CCOCC2)n2nc(C)c(-c3ccc(F)cc3)c2n1	.	.	.	.	?
CCCNC(=O)c1cccc(Cn2nc(C)c(Br)c2C)c1	.	.	?	.	?
Cc1ccc2c(c1)-c1nc(-c3ccccc3)cc(-c3ccccc3)c1CO2	.	.	.	.	.
Cc1ccc(/C=N\Nc2nc3ccc(Cl)cc3[nH]2)o1	.	.	.[11.4 µM]	.	5µM
CCOc1cc(-c2nc(-c3ccccc3)c(-c3cc([N+](=O)[O-])ccc3C)[nH]2)ccc1O	.	.	.	.	.
Cc1cc(/C=C2/SC(=S)N(c3cccc(C(F)(F)F)c3)C2=O)c(C)n1-c1cccnc1	.	.	.	.	5.01µM
SMILES	HEK293 tox	PTHR1 ag	RGS4 inhibitor	GLP-1R agonist	GLP-1R inv ag
CC(C)N(Cc1nc(-c2ccccc2)no1)C(=O)C(Cl)(Cl)Cl	.	.	.	.	11µM
OCCC1CN(Cc2nc(-c3ccccc3)cs2)CCN1CCc1ccccc1 (stereo not given)	.	.	.	.	10µM
O=C(c1ccncc1)N1N=C(c2ccc(Br)cc2)CC1c1ccccc1O (stereo not given)	.	.	.	.	?
O=C(O)COCCN1CCN([C@@H](c2ccccc2)c2ccc(Cl)cc2)CC1	/	/	/	.	/
COc1ccc(OCC(=O)c2c(O)c3ccccc3oc2=O)cc1	.	17.8µM	.	.	.
CN1N=C2c3ccccc3CCCC2C1c1ccc(F)cc1 (stereo not given)	.	?	.	.	7.1µM
CCC(=O)Nc1ccc(C(=O)COC(=O)Cc2ccsc2)cc1	.	.	.	.	.
CC/C=C(/C(=O)N[C@@H]1C(=O)N2C(C(=O)OCOC(=O)C(C)(C)C)=C(COC(N)=O)CS[C@H]12)c1csc(N)n1	/	/	/	.	/
Cc1cc(NC(=O)c2cccs2)cc(-c2nc3cc(Cl)ccc3o2)c1O	.	.	.	.	.
CCOc1cccc(C2c3[nH]c4ccccc4c3CCN2C(=O)CSc2ccccc2)c1 (stereo not given)	.	.	.	/	?
Cn1c2ccccc2c2nnc(SCCOc3ccccc3)nc21	/	/	.	/	/
CN(C)S(=O)(=O)c1ccc(NC(=O)c2ccc(Br)o2)cc1	.	.	.	.	.
Cc1cc(N2CCN(C)CC2)nc2ccc(NC(=S)N3CCCCC3)cc12	.	.	.	.	10µM
O=C(c1ccc(OC2CCN(Cc3ccc(C(F)(F)F)cc3)CC2)cc1)N1CCCCC1	.	.	.	.	?
CCOc1ccc(OCC(O)CN2CCc3ccccc3C2)cc1 (stereo not given)	.	.	.	.	?
COc1ccccc1NC(=O)c1cc(S(=O)(=O)N(C)C2CCCCC2)ccc1F	.	.	.	/	?
